Drawing on PubChem BioAssay (NCI), this text covers growth for 40 molecules.

Compounds without any hit were thinned out: in the full panel of roughly 83,000, 20% have a hit.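 Compound tested at a single concentration for 48 hours in 96-well plates; a percent growth value below 10 was scored as active.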 A number with no mark means an inactive call. Active and inactive are the calls of the source.

In the experiment the test system is HOP-62 NSCLC. In words: NCI-60 one-dose screen, 48 h (100 = growth as untreated, 0 = no growth, -100 = all killed). The note with it: 10 µM unless noted. On the procedure: Growth inhibition of the HOP-62 human Non-Small Cell Lung tumor cell line is measured as a screen for anti-cancer activity. Cells are grown in 96 well plates and exposed to the test compound for 48 hours. Compounds are tested at a single concentration, which is 10^-5 M for most compounds. The reported endpoint is percent growth (GI% or GIPRCNT), where numbers from 0 - 100% represent growth inhibition, and numbers from -100% - 0 represent cell death. For example, a value of 40 represents 60% growth inhibition. A value of 0 means no net growth occurred over the course of the experiment. A value of -40 indicates 40% of cells at the beginning of the experiment died by the end of the experiment. A value of -100 means all cells are dead at the end of the experiment.
NCI-60 Human Tumor Cell Lines Screen was performed using the standard one-dose NCI protocol, which is described in more detail at https://dtp.cancer.gov/discovery_development/nci-60/default.htm.
Compounds with GIPRCNT values below 10 were considered active. Activity score was based on GIPRCNT using the following formula: […]
Score is 0 for GIPRCNT values of 100 or above, 50 for GIPRCNT values of 0, and 100 for GIPRCNT values of -100.
For the molecule `Cc1ccc2[nH]c(-c3ccc(S(C)(=O)=O)cc3)c(/C=N/N=C(N)N)c2c1`, the growth is 58.3%. Next, `CCCCCCC(CCCC)COC(=O)c1ccc(Cl)cc1` (stereo not given): 119%; `COc1ccc(C2=NN(C(C)=O)C(c3ccc(Oc4ccnc5cc(Cl)ccc45)c(OC)c3)C2)cc1` (stereo not given): 27.6%. Take `Cc1ccc(/C=C/C(=O)c2ccc(NC(=O)CSc3nc4c([nH]3)c(=O)n(C)c(=O)n4C)cc2)c(C)c1`: the growth was 20.4%.

Turning to `CCN(CC)c1ccc(/C=N/NC(=O)c2ccc(Nc3ccnc(C(F)(F)F)c3)cc2)c(O)c1`, the growth is 25.6%. Next, `COc1ncc2cc1NS(=O)(=O)c1cccc(c1)C(=O)NCC1=CC=C(S1)c1ncnc3c1SC2=C3C`: 4.4% (active); `CCOC(=O)Nc1nc2ccc(SCC(C)C)cc2s1`: 22.6%. Regarding `COc1cccc2c(N=NC(=O)c3ccc(S(N)(=O)=O)cc3)c(O)[nH]c12`, the growth is 102%. For the molecule `CCOC(=O)n1cc(-c2nonc2-c2cn(C)c3ccccc23)c2ccccc21`, the growth is 34.5%. Regarding `N#Cc1c(-c2ccccc2)cc(-c2ccccc2)n(CCCC(=O)NO)c1=O`, the growth was 22.2%.

With `O=C(N/N=C/c1ccc(O)cc1O)c1ccc(Nc2ccnc(C(F)(F)F)c2)cc1`, the growth is 31.1%.

With `CCc1ccc(CCC(=O)Nc2ncc(Cc3ccc(Cl)cc3)s2)o1`, the growth is 30.9%. Next, `C=C1C(=O)O[C@H]2[C@H]1CC/C(COC(=O)NCCCCCCCCNC(=O)OC/C1=C/CC[C@@]3(C)O[C@H]3[C@H]3OC(=O)C(=C)[C@@H]3CC1)=C\CC[C@@]1(C)O[C@@H]21`: -38.2% (active).

Take `CC1(C)CC2=C3C=C[C@@H]4[C@@]5(C)CC[C@H](O)C(C)(C)[C@@H]5CC[C@@]4(C)[C@]3(C)CC[C@@]2(C(=O)O)CC1=O`: the growth is 50.9%. The same measure for `S=c1[nH]c2cc(Cl)ccc2o1`: 102%; for `Cc1nc2sc(C(=O)Nc3ccc(Cl)cc3)c(N)c2cc1C(O)c1ccccc1` (stereo not given): 45.1%; for `CCCCCCCC/C=C\CCCCCCCCOc1ccccc1CC(=O)NCC[N+]1(C)CCCCC1`: 75.9%.

On to `CCOC(=O)c1c(NC(=O)CSc2n[nH]c3nc4ccccc4n23)sc(CC)c1C`, for which the growth was 108%.

Turning to `Cn1ncc2ccc(-c3nc(-c4ccccc4)[nH]c3-c3n[nH]c(=O)n3C3CC3)cc21`, the growth was 95.1%. Next, `CN1CCN(Cc2cc(NC(=O)c3cccc(C#Cc4cccc5[nH]nc(N)c45)c3)cc(C(F)(F)F)c2)CC1`: 42.4%; `O=C(CSc1nnc2sc(Nc3cccc(Cl)c3)nn12)c1ccc(F)cc1`: 97.7%; `CC(C)(C)c1cc(C=Nc2cccc(C(F)(F)F)c2)c(O)c(C(C)(C)C)c1`: 95.7%. The same measure for `CN(C)c1ccc(/C=C/C(=O)c2ccc(Nc3nc(Nc4ccc(F)cc4)nc(Nc4ccc(Cl)cc4)n3)cc2)cc1`: 78.3%. Consider `C[C@@H]1CC[C@@]2(OC1)O[C@H]1C[C@H]3[C@@H]4CC=C5C[C@@H](O[C@@H]6O[C@H](CO)[C@@H](O[C@@H]7O[C@@H](CO)[C@H](O)[C@H]7O)[C@H](O)[C@H]6O[C@@H]6O[C@@H](C)[C@H](O)[C@@H](O)[C@H]6O)CC[C@]5(C)[C@H]4CC[C@]3(C)[C@H]1[C@@H]2C`, for which the growth is 6.56% (active).

Regarding `C=C(C)[C@@H]1CC[C@]2(CO)CC[C@]3(C)[C@H](CC[C@@H]4[C@@]5(C)CCC(NCCc6ccc(O)cc6)C(C)(C)[C@@H]5CC[C@]43C)[C@@H]12` (stereo not given in full), the growth is -77.5% (active).

For the molecule `COc1ccc(/C=C/C(=O)c2cc3c(N)c(C(=O)Nc4ccc(OC)cc4)sc3nc2C)cc1`, the growth is 49.2%. `CCn1cc(C(=O)NN=C2CCCCCC2)c(=O)c2ccc(C)nc21`: the growth was 94.8%. As for `COc1cc(/C=C/c2cc(/C=C/c3ccc(O)c(OC)c3)n(C(=O)Nc3ccc(F)cc3)n2)ccc1O`, the growth was 30.2%. Regarding `CCCC(O)Cn1ncc(C(=O)OCC)c1NC(=O)NCc1cccc(F)c1` (stereo not given), the growth is 100%. The same measure for `O=C1c2cccnc2C(=O)c2c1c(C(=O)OCCCN1CCCCC1)c1ccccn21`: -31.9% (active). With `COc1cc(Nc2ncccc2NC(=O)c2cn(Cc3cccc(Oc4ccccc4)c3)nn2)cc(OC)c1`, the growth was 99.7%.

Turning to `C(/C=C/c1ccccc1)=Nc1ccc(CCc2ccc(N=C/C=C/c3ccccc3)cc2)cc1`, the growth was 98.2%. Take `Cc1ccc(N=Nc2c(N)nn(-c3ccccc3)c2N)cc1`: the growth is 64%. Next, `COc1ccc(C(c2cc(OC)c(OC)c(OC)c2)N2CCN(Cc3ccccc3)CC2)cc1` (stereo not given): 69.7%; `Cc1cc(C)c(-c2c(O)c(Br)c(-c3c(C)cc(C)c(Br)c3C)c(O)c2Br)c(C)c1Br`: 62%.

`CCN=C1C=CC(=C(c2ccc(N(C)C)cc2)c2ccc(N(C)C)cc2)c2ccccc21`: the growth was -55.5% (active). Next, `COc1ccc(C2=Nc3c/c(=C\c4c(O)[nH]c5cc(Cl)ccc45)ccc3=N2)cc1`: 77.3%. For the molecule `CCn1c2ccc(O)cc2c2c(C)c3c[n+](C(C)C)ccc3c(C)c21`, the growth was 43%. Next, `CCOC(=O)c1c(-c2ccc(Cl)cc2)c(C#N)c2c(C#N)c(N)nn2c1N`: 74.9%. The same measure for `CCOC(=O)C(=Cc1cccc(C#N)c1)C(=O)OCC`: 115%.
